Assay results: PubChem BioAssay AID1159580 (chemical genetic matrix, 2015)
Several values for one entry are separate records, joined by “and”; a condition that tells them apart may be missing. Equal entries are not always repeated. The whole screen tested about 5,500 compounds, of which about 2,000 (36%) were called active. Inconclusive results (about 18%) are left out. No stated cut-off is given here; in the data, active means normalized growth mostly below about 0.91 (no sharp cut-off); inconclusive means no clear call, values can overlap the other calls; inactive means mostly above about 0.92. Some of the results follow.

Assay: chemical genetic growth profiling, strain panel (AID 1159580);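 further: tested at 20 µM; growth read once vehicle control cultures reached saturation at 30 °C; 1 = growth at the plate median or of vehicle wells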
Conditions: S. cerevisiae deletion strains, growth OD

Measured: normalized growth

C[C@@H]1CC[C@@]2(NC1)O[C@H]1C[C@H]3C4CC=C5C[C@@H](O)CC[C@]5(C)C4CC[C@]3(C)C1[C@@H]2C (stereo partly drawn)
0.0614 (active) and 1.03 (inactive): locus YJL095W, strain BCK1, stronger effect = lower value
inactive: locus YGL167C, strain pmr1, stronger effect = lower value 0.956 | locus YHR079C, strain IRE1, stronger effect = lower value 1.03
active: locus YAL021C, strain ccr4, stronger effect = lower value 0.0884 | locus YAL026C, strain drs2, stronger effect = lower value 0.0686 | locus YAL030W, strain snc1, stronger effect = lower value 0.0727 | locus YBL061C, strain skt5, stronger effect = lower value 0.246 | locus YBR009C, strain hhf1, stronger effect = lower value 0.0752 | locus YBR021W, strain FUR4, stronger effect = lower value 0.566 | locus YBR023C, strain chs3, stronger effect = lower value 0.189 | locus YBR171W, strain sec66, stronger effect = lower value 0.0867 | locus YBR229C, strain ROT2, stronger effect = lower value 0.132 | locus YBR231C, strain swc5, stronger effect = lower value 0.147 | locus YBR279W, strain paf1, stronger effect = lower value 0.431 | locus YCL011C, strain gbp2, stronger effect = lower value 0.0674 | locus YCL016C, strain dcc1, stronger effect = lower value 0.155 | locus YCL029C, strain bik1, stronger effect = lower value 0.0831 | locus YCL061C, strain MRC1, stronger effect = lower value 0.0777 | locus YCL069W, strain vba3, stronger effect = lower value 0.067 | locus YCR088W, strain abp1, stronger effect = lower value 0.0699 | locus YDL005C, strain med2, stronger effect = lower value 0.0923 | locus YDL035C, strain GPR1, stronger effect = lower value 0.086 | locus YDL040C, strain nat1, stronger effect = lower value 0.495 | locus YDL074C, strain BRE1, stronger effect = lower value 0.188 | locus YDL101C, strain DUN1, stronger effect = lower value 0.0946 | locus YDL134C, strain PPH21, stronger effect = lower value 0.0628 | locus YDL185W, strain tfp1, stronger effect = lower value 0.673 | locus YDL192W, strain arf1, stronger effect = lower value 0.123 | locus YDR001C, strain nth1, stronger effect = lower value 0.0751 | locus YDR069C, strain doa4, stronger effect = lower value 0.255 | locus YDR101C, strain arx1, stronger effect = lower value 0.132 | locus YDR137W, strain rgp1, stronger effect = lower value 0.644 | locus YDR159W, strain sac3, stronger effect = lower value 0.155 | locus YDR162C, strain NBP2, stronger effect = lower value 0.0581 | locus YDR195W, strain ref2 0.153 | locus YDR297W, strain sur2, stronger effect = lower value 0.0933 | locus YDR318W, strain mcm21, stronger effect = lower value 0.0863 | locus YDR334W, strain swr1, stronger effect = lower value 0.075 | locus YDR335W, strain msn5, stronger effect = lower value 0.0693 | locus YDR388W, stronger effect = lower value 0.0688 | locus YDR392W, strain spt3, stronger effect = lower value 0.0901 | locus YDR502C, strain sam2, stronger effect = lower value 0.0995 | locus YEL003W, strain gim4, stronger effect = lower value 0.0687 | locus YEL037C, strain rad23, stronger effect = lower value 0.0666 | locus YEL061C, strain CIN8 (second series), stronger effect = lower value 0.0639 | locus YER015W, strain faa2, stronger effect = lower value 0.0893 | locus YER016W, strain bim1, stronger effect = lower value 0.306 | locus YER110C, stronger effect = lower value 0.116 | locus YER111C, strain swi4, stronger effect = lower value 0.0797 | locus YER155C, strain BEM2 (second series), stronger effect = lower value 0.106 | locus YER155C, strain BEM2, stronger effect = lower value 0.0845 | locus YER167W, strain BCK2, stronger effect = lower value 0.0646 | locus YFR010W, strain ubp6, stronger effect = lower value 0.0951 | locus YGL078C, strain dbp3, stronger effect = lower value 0.898 | locus YGL086W, strain mad1, stronger effect = lower value 0.0765 | locus YGL173C, strain kem1, stronger effect = lower value 0.474 | locus YGL227W, strain vid30, stronger effect = lower value 0.0779 | locus YGL240W, strain doc1, stronger effect = lower value 0.262 | locus YGL248W, strain PDE1, stronger effect = lower value 0.0583 | locus YGL253W, strain hxk2, stronger effect = lower value 0.0617 | locus YGR135W, strain pre9, stronger effect = lower value 0.0806 | locus YGR252W, strain gcn5, stronger effect = lower value 0.254 | locus YHR013C, strain ard1, stronger effect = lower value 0.131 | locus YHR027C, strain rpn1, stronger effect = lower value 0.157 | locus YHR079C, strain IRE1 (second series), stronger effect = lower value 0.107 | locus YHR094C, strain hxt1, stronger effect = lower value 0.0989 | locus YHR129C, strain ARP1, stronger effect = lower value 0.0688 | locus YHR142W, strain chs7, stronger effect = lower value 0.0769 | locus YHR200W, strain rpn10, stronger effect = lower value 0.103 | locus YIL066C, strain RNR3, stronger effect = lower value 0.0582 | locus YIL073C, strain SPO22, stronger effect = lower value 0.144 | locus YIL125W, strain kgd1, stronger effect = lower value 0.886 | locus YIR030C, strain dcg1, stronger effect = lower value 0.0978 | locus YJL092W, strain hpr5, stronger effect = lower value 0.0727 | locus YJL095W, strain BCK1 (second series), stronger effect = lower value 0.0644 | locus YJL115W, strain asf1, stronger effect = lower value 0.0841 | locus YJL129C, strain trk1, stronger effect = lower value 0.0945 | locus YJL134W, strain LCB3, stronger effect = lower value 0.0822 | locus YJL154C, strain vps35, stronger effect = lower value 0.0818 | locus YJL164C, strain tpk1, stronger effect = lower value 0.0731 | locus YJL166W, strain qcr8, stronger effect = lower value 0.0704 | locus YJL168C, strain set2, stronger effect = lower value 0.121
0.0512 (active) and 1.05 (inactive): locus YHR030C, strain SLT2, stronger effect = lower value
